# What was measured:
# Assay in all cases: DAPPL (digital affinity profiling via proximity ligation, sequencing); 10 mM Tris-HCl pH 7.5, 50 mM NaCl, 1 mM DTT, 4% glycerol, room temperature, 30 min; GST-TFs on glutathione beads, 16-mer random dsDNA library, 0.1% formaldehyde crosslink after washing; high values mean tight binding
# FEV = molecular target: T1, FEV (Homo sapiens, UniProt Q99581 1-238); conditions: protein: recombinant; tags: N-terminal GST; dsDNA, one strand shown
# T1 sequence: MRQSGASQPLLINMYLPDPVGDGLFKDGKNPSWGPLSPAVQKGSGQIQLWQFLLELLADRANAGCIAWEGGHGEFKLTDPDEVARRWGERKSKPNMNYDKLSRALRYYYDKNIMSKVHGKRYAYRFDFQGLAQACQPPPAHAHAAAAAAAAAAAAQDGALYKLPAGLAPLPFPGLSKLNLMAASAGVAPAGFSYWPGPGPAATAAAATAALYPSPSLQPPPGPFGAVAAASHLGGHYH
# Procedure, shortened: (§1)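 After expression in yeast as GST fusions, human transcription factors were bound to glutathione beads, DNA-barcoded and mixed with a tag-only sample. The pools were incubated with 200 nmole of a 16-mer random double-stranded DNA library in Tris/NaCl/DTT/glycerol buffer (30 min, room temperature), washed and crosslinked with 0.1% formaldehyde. Proximity ligation with BsaI/T4 ligase ran for 1 h at 37 °C, before PCR amplification and sequencing on an Illumina NextSeq500. Binding signal is a hexamer's read frequency for a factor divided by its frequency for the tag-only sample.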
# ETV5 = ETV5 (Homo sapiens, UniProt P41161 1-510); conditions: protein: recombinant; tags: N-terminal GST; dsDNA, one strand shown
# Procedure, shortened: as §1
# HSF1 = HSF1 (Homo sapiens, UniProt Q00613 1-529); conditions: protein: recombinant; tags: N-terminal GST; chain copies: 3; dsDNA, one strand shown
# Procedure, shortened: as §1
# SPIC = molecular target: T2, SPIC (Homo sapiens, UniProt Q8N5J4 1-248); conditions: protein: recombinant; tags: N-terminal GST; dsDNA, one strand shown
# T2 sequence: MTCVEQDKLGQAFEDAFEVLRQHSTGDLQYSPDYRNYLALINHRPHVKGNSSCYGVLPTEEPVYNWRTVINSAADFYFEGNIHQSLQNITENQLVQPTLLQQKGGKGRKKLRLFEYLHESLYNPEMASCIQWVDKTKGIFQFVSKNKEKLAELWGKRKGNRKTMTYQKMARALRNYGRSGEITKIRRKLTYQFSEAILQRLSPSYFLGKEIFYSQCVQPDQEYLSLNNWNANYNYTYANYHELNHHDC
# Procedure, shortened: as §1
# ELF4 = ELF4 (Homo sapiens, UniProt Q99607 1-663); conditions: protein: recombinant; tags: N-terminal GST; dsDNA, one strand shown
# Procedure, shortened: as §1
# ELK4 = molecular target: T3, ELK4 (Homo sapiens, UniProt P28324-2 1-405); conditions: protein: recombinant; tags: N-terminal GST; dsDNA, one strand shown
# T3 sequence: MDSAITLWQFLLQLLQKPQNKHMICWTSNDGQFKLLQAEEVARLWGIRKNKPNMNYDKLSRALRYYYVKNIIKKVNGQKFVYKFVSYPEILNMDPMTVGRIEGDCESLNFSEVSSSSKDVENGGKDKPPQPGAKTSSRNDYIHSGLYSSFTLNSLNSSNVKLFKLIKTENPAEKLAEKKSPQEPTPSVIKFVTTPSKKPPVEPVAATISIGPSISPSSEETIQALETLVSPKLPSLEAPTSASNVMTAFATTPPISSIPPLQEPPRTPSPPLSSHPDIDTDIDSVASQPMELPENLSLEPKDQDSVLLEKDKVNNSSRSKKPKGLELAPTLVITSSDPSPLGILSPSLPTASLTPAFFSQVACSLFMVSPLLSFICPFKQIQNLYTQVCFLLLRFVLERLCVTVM
# Procedure, shortened: as §1
# ETV2 = molecular target: T4, ETV2 (Homo sapiens, UniProt O00321 1-342); conditions: protein: recombinant; tags: N-terminal GST; dsDNA, one strand shown
# T4 sequence: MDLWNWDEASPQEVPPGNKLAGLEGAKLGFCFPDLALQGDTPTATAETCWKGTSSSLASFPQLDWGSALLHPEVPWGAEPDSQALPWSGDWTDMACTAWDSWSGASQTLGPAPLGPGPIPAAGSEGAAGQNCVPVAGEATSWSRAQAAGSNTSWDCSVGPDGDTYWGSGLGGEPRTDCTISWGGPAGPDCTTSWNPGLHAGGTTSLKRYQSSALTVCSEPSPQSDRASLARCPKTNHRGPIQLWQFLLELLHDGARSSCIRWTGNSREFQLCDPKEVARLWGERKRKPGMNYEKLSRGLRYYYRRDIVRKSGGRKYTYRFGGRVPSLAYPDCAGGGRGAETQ
# Procedure, shortened: as §1
# ELF3 = molecular target: T5, ELF3 (Homo sapiens, UniProt P78545 1-371); conditions: protein: recombinant; tags: N-terminal GST; dsDNA, one strand shown
# T5 sequence: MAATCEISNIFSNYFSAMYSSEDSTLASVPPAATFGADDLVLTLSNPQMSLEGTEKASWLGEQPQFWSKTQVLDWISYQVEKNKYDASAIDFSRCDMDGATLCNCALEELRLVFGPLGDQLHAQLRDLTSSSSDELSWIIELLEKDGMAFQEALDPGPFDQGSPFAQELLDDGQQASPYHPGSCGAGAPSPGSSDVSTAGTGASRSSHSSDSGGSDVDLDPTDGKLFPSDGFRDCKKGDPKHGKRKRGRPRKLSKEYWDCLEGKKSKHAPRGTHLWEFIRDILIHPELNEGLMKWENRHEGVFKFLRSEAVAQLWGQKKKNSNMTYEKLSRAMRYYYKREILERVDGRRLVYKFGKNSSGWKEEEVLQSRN
# Procedure, shortened: as §1
# CRX = CRX (Homo sapiens, UniProt O43186 1-299); conditions: protein: recombinant; tags: N-terminal GST; dsDNA, one strand shown
# Procedure, shortened: as §1
# ETV1 = ETV1 (Homo sapiens, UniProt P50549 1-477); conditions: protein: recombinant; tags: N-terminal GST; dsDNA, one strand shown
# Procedure, shortened: as §1
# ERF = molecular target: T6, ERF (Homo sapiens, UniProt P50548 1-548); conditions: protein: recombinant; tags: N-terminal GST; dsDNA, one strand shown
# T6 sequence: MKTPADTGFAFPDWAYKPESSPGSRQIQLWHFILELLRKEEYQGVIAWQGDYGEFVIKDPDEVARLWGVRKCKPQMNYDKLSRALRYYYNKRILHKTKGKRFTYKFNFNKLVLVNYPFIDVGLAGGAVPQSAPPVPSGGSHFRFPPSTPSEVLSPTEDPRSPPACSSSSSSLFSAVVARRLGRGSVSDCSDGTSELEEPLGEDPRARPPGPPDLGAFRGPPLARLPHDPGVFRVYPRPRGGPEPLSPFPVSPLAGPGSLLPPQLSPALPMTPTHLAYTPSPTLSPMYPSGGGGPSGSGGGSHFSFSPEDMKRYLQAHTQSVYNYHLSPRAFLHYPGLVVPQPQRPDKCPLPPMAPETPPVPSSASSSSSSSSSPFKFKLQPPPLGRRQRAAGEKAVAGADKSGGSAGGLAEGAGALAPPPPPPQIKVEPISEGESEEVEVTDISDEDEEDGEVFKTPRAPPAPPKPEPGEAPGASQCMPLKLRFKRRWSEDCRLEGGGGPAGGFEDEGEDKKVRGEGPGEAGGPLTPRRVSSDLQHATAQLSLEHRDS
# Procedure, shortened: as §1
# ETV3L = molecular target: T7, ETV3L (Homo sapiens, UniProt Q6ZN32 1-361); conditions: protein: recombinant; tags: N-terminal GST; dsDNA, one strand shown
# T7 sequence: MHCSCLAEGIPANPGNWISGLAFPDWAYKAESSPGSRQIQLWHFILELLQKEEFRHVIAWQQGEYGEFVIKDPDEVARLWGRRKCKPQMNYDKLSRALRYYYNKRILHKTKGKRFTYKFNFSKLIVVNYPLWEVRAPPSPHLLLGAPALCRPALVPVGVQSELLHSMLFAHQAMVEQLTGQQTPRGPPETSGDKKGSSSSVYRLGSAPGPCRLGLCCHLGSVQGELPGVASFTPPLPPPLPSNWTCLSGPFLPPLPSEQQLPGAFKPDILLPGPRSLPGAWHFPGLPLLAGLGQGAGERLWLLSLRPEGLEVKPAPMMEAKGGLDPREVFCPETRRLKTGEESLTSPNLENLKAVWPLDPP
# Procedure, shortened: as §1
# ETS2 = molecular target: T8, ETS2 (Homo sapiens, UniProt P15036 1-469); conditions: protein: recombinant; tags: N-terminal GST; dsDNA, one strand shown
# T8 sequence: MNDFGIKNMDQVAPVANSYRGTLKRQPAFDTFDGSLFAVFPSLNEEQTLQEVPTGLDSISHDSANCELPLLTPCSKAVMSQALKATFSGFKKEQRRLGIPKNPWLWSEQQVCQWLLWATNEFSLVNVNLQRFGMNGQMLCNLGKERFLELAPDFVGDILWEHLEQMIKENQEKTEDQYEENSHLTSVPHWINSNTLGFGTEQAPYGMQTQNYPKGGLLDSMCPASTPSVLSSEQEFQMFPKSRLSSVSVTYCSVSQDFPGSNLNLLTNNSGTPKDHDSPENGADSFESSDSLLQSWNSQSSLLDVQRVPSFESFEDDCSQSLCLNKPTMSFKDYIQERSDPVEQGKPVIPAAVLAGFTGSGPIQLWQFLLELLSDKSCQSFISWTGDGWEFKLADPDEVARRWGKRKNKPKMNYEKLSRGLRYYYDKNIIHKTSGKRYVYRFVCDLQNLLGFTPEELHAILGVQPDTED
# Procedure, shortened: as §1
# SPDEF = molecular target: T9, SPDEF (Homo sapiens, UniProt O95238 1-335); conditions: protein: recombinant; tags: N-terminal GST; dsDNA, one strand shown
# T9 sequence: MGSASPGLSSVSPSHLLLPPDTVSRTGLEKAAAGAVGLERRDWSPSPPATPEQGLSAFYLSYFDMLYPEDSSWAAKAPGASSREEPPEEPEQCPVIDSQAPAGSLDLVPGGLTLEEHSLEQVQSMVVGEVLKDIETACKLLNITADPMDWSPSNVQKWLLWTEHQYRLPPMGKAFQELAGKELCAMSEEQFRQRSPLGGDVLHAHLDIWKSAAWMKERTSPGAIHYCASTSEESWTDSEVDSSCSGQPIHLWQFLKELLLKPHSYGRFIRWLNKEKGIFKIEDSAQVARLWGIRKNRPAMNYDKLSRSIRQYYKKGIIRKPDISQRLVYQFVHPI
# Procedure, shortened: as §1
# ETV7 = molecular target: T10, ETV7 (Homo sapiens, UniProt Q9Y603 1-341); conditions: protein: recombinant; tags: N-terminal GST; dsDNA, one strand shown
# T10 sequence: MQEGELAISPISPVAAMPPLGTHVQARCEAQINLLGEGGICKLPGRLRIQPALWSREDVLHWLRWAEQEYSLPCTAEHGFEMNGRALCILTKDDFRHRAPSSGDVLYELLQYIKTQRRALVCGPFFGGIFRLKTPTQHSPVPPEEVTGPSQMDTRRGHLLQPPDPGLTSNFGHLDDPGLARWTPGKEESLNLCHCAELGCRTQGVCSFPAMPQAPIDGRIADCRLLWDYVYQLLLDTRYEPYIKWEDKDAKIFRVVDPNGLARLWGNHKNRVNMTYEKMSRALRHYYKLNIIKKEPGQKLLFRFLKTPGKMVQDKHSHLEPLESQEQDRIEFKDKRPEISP
# Procedure, shortened: as §1
# ELF5 = molecular target: T11, ELF5 (Homo sapiens, UniProt Q9UKW6-2 1-255); conditions: protein: recombinant; tags: N-terminal GST; dsDNA, one strand shown
# T11 sequence: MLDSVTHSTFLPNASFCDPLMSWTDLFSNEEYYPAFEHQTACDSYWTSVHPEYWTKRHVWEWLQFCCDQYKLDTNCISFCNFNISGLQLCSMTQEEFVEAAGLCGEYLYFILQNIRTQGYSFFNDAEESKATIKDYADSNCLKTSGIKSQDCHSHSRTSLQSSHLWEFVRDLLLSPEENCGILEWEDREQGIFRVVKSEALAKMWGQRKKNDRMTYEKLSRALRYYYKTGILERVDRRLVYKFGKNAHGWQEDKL
# Procedure, shortened: as §1
# ETV3 = molecular target: T12, ETV3 (Homo sapiens, UniProt P41162-2 1-143); conditions: protein: recombinant; tags: N-terminal GST; dsDNA, one strand shown
# T12 sequence: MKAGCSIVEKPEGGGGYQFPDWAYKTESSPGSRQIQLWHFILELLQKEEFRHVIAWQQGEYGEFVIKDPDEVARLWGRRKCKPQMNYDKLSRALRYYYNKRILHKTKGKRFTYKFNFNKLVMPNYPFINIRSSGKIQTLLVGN
# Procedure, shortened: as §1
# ETV6 = ETV6 (Homo sapiens, UniProt P41212 1-452); conditions: protein: recombinant; tags: N-terminal GST; dsDNA, one strand shown
# Procedure, shortened: as §1
# Chain of ETV1 (P50549 whole entry): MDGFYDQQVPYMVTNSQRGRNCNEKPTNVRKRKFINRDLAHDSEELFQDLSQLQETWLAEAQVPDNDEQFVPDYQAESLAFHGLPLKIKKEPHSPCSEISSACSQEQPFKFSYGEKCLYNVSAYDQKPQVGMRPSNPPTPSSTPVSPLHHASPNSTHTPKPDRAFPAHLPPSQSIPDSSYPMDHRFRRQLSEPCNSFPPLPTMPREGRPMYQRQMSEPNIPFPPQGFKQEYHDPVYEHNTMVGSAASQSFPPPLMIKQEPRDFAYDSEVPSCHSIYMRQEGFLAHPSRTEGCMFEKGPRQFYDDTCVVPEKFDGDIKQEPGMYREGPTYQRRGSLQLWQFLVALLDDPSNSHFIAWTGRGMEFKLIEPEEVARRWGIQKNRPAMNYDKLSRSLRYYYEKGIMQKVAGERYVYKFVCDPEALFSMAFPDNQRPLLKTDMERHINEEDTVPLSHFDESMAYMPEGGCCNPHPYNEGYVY
# Chain of CRX (O43186 whole entry): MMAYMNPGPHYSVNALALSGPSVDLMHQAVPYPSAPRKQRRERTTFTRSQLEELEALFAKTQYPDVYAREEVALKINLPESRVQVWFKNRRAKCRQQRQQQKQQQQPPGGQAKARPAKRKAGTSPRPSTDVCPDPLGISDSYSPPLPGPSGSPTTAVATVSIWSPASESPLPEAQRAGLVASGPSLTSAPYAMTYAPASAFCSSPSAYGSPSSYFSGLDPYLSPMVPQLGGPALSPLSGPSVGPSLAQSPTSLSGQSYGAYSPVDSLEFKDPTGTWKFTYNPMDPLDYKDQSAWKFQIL
# Chain of ELF4 (Q99607 whole entry): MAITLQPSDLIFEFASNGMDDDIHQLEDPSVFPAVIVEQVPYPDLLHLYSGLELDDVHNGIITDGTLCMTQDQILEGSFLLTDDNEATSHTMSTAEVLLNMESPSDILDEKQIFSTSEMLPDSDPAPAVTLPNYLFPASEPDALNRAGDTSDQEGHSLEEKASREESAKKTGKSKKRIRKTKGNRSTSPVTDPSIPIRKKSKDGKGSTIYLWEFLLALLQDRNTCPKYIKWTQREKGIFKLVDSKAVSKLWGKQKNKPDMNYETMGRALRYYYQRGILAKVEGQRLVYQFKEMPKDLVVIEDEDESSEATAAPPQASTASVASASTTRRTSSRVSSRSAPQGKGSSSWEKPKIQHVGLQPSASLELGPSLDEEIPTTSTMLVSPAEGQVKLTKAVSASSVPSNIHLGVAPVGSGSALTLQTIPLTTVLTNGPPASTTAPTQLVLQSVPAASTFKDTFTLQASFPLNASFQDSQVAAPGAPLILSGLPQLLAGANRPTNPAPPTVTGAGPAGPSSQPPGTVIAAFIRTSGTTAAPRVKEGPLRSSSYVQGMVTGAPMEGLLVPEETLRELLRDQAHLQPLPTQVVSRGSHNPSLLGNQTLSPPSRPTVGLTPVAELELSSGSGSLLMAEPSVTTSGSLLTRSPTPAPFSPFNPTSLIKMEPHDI
# Chain of ETV6 (P41212 whole entry): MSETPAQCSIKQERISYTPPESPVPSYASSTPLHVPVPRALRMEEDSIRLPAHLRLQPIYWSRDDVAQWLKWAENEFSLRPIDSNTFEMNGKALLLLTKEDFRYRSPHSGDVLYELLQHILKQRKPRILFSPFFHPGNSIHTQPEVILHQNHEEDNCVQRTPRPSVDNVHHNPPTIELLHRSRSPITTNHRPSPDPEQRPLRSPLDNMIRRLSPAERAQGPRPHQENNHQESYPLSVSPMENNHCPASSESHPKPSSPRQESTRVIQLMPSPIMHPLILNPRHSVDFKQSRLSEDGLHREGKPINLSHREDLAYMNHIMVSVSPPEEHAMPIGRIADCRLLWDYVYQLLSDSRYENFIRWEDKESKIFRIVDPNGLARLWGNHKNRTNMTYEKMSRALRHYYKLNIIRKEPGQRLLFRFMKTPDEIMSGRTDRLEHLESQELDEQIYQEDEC
# Chain of HSF1 (Q00613 whole entry): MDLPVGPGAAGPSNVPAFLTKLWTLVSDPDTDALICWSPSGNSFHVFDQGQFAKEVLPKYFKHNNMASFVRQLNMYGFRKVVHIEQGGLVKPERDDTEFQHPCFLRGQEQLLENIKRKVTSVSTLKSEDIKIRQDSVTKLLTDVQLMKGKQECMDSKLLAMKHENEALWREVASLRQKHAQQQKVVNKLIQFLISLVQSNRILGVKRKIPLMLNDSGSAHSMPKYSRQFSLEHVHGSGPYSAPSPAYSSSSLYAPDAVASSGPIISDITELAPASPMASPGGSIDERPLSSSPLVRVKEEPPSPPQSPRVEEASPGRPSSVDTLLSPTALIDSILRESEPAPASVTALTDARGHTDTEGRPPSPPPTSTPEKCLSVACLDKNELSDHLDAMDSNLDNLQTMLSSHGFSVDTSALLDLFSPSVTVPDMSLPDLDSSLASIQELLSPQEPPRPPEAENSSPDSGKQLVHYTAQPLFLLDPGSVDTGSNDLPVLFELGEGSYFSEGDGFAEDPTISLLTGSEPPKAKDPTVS
# Chain of ETV5 (P41161 whole entry): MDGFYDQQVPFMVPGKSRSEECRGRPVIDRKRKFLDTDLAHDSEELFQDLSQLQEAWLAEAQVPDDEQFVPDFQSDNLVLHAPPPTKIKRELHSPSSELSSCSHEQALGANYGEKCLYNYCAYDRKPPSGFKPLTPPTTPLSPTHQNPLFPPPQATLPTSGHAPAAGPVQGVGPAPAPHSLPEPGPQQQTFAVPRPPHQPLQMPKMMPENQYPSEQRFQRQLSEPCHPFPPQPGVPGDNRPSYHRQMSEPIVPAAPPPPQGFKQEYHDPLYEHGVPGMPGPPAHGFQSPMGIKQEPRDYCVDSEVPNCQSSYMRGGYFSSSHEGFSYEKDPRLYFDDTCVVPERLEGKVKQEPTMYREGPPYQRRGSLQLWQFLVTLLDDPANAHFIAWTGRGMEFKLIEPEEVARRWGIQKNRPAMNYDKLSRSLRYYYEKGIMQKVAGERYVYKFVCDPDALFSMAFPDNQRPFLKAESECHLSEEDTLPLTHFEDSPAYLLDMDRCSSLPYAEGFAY
sequence,measurement,setting,value
TTTGAC,binding signal,FEV,"1.37 fold enrichment (6-mer frequency, TF over GST control)"
same,binding signal,ETV5,"1.5 fold enrichment (6-mer frequency, TF over GST control)"
same,binding signal,HSF1,"1.35 fold enrichment (6-mer frequency, TF over GST control)"
same,binding signal,SPIC,"1.3 fold enrichment (6-mer frequency, TF over GST control)"
same,binding signal,ELF4,"1.47 fold enrichment (6-mer frequency, TF over GST control)"
same,binding signal,ELK4,"1.41 fold enrichment (6-mer frequency, TF over GST control)"
same,binding signal,ETV2,"1.5 fold enrichment (6-mer frequency, TF over GST control)"
same,binding signal,ELF3,"1.39 fold enrichment (6-mer frequency, TF over GST control)"
same,binding signal,CRX,"1.37 fold enrichment (6-mer frequency, TF over GST control)"
same,binding signal,ETV1,"1.42 fold enrichment (6-mer frequency, TF over GST control)"
same,binding signal,ERF,"1.49 fold enrichment (6-mer frequency, TF over GST control)"
same,binding signal,ETV3L,"1.35 fold enrichment (6-mer frequency, TF over GST control)"
same,binding signal,ETS2,"1.33 fold enrichment (6-mer frequency, TF over GST control)"
same,binding signal,SPDEF,"1.48 fold enrichment (6-mer frequency, TF over GST control)"
same,binding signal,ETV7,"1.58 fold enrichment (6-mer frequency, TF over GST control)"
same,binding signal,ELF5,"1.34 fold enrichment (6-mer frequency, TF over GST control)"
same,binding signal,ETV3,"1.38 fold enrichment (6-mer frequency, TF over GST control)"
same,binding signal,ETV6,"1.4 fold enrichment (6-mer frequency, TF over GST control)"
